SKKanGAS inh = S. pyogenes SKKanGAS growth inhibitors in kanamycin, primary screen, streptokinase expression inhibitor project, SKKanGAS strain, BacTiter-Glo luminescence; 6 h; inhibition, % at 7.5 µM; hit rate 1.3% among 300,000; AID 1662, 2009;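 active means mean replicate score, as percent of positive control median, at least 50; inconclusive means mean below 50 but one replicate at or above 50; inactive means mean and every replicate below 50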;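 further: strain carries kanamycin resistance gene driven by streptokinase promoter and grows in 40 µg/ml kanamycin; loss of luminescence reflects streptokinase promoter inhibition or plain growth inhibition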
tim23-1 inh = growth inhibitors of tim23-1 mutant yeast, primary screen, luminescence, uHTS. inhibition, % at 20 µM. S. cerevisiae tim23-1 growth, BacTiter-Glo luminescence, 24 h. AID 463212, 2010. hit rate 1.3% among 330,000;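 active means growth inhibition of the mutant yeast at or above 50%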;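 further: temperature-sensitive mutant grown at 25 °C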
TIM10 inh = growth inhibitors of isogenic TIM10 control yeast, primary screen, counter-screen for tim10-1 yeast inhibitor project, luminescence, uHTS | hit rate 1.4% among 330,000 | inhibition, % at 10 µM | S. cerevisiae TIM10 strain growth, BacTiter-Glo luminescence, 24 h;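 active means inhibition of 40% or more at the single tested concentration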;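 further: wild-type TIM10 isogenic control strain grown at permissive 25 °C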
tim10-1 inh = growth inhibitors of tim10-1 mutant yeast, primary screen, luminescence, uHTS | S. cerevisiae tim10-1 ts strain growth, BacTiter-Glo, 24 h | inhibition, % at 20 µM | hit rate 2.2% among 330,000 | AID 463190, 2010;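 active means inhibition of at least 40%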;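 further: mutant grown at 25 °C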
PfHsp90 yeast 2 = growth inhibition of PfHsp90-expressing yeast, primary screen, antimalarial PfHsp90 inhibitor project, S. cerevisiae, BacTiter-Glo luminescence, single point, set 2. inhibition, % at 9.4 µM. BacTiter-Glo ATP, 48 h; yeast lacking PDR1 and PDR3 efflux regulators. hit rate 0.32% among 310,000;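 active means every replicate shows inhibition above about 80%, whatever the replicate mean, limit read from the data; inconclusive means mean inhibition reaches the set limit but some replicate falls short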
tim10-1 confirm = growth inhibitors of tim10-1 mutant yeast, confirmation, single concentration, luminescence, S. cerevisiae. shares compounds with tim10-1 inh. S. cerevisiae tim10-1 ts strain growth, BacTiter-Glo, 24 h. inhibition, % at 20 µM. hit rate 56% among 7,400;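 active means inhibition of yeast growth at or above a set limit in either of two repeat tests at 20 µM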;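 further: tim10-1 mutant grown at permissive 25 °C to find synthetic lethal compounds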
Each line names hits and unclear results; the compound was inactive in the other large screens (follow-up assays come after a bar, where shown). This is a sample that favours compounds with a hit; in the whole collection about 4.4% have one here.

CCOc1ccc2cc(C3CC(c4ccco4)=NN3S(=O)(=O)c3ccccc3)c(Cl)nc2c1 (stereo not drawn)	none
COc1ccc(-c2nn(-c3ccccc3)cc2/C=C(\CC(=O)O)c2nc3ccccc3s2)cc1OC	tim10-1 inh 71 | tim10-1 confirm 41
OC(COCC(F)(F)C(F)(F)C(F)(F)C(F)F)Cn1c2ccc(Cl)cc2c2cc(Cl)ccc21 (stereo not drawn)	SKKanGAS inh 109.9, tim10-1 inh 40.8 | tim10-1 confirm 36.3
CSc1ccc(/C=C/C(=O)c2c(O)cc(C)oc2=O)cc1	tim10-1 inh 46.9 | tim10-1 confirm 38.5
COc1ccc(/C=N/NC(=O)COc2ccccc2-c2ccccc2)cc1	tim10-1 inh 45.0 | tim10-1 confirm inactive
O=C1C2C(c3ccccc3)C=CC(c3ccccc3)C2C(=O)N1c1cccnc1 (stereo not drawn)	none
O=S(=O)(c1ccc(N2CCC(c3ccc(Cl)cc3)=N2)cc1)N(CCO)CCO	tim10-1 inh 55 | tim10-1 confirm 48
COCCNC(=O)COc1coc(CN2CCN(Cc3ccccc3)CC2)cc1=O	none
CCCCCCCCC(=O)O	tim10-1 inh 45.5 (no result: PfHsp90 yeast 2) | tim10-1 confirm inactive
COc1ccccc1NC(=S)NCCc1ccc(F)cc1	tim10-1 inh 48 | tim10-1 confirm inactive
CCN(CC)C(=O)CCSc1nnc(-c2ccco2)o1	none (no result: PfHsp90 yeast 2)
CC(Oc1ccccc1F)C(=O)NNC(=O)c1ccc(F)c(S(=O)(=O)N2CCOCC2)c1 (stereo not drawn)	none
COc1ccc(Cl)c2sc(N(CCN(C)C)C(=O)C3=COCCO3)nc12	none (no result: SKKanGAS inh, tim23-1 inh, TIM10 inh, tim10-1 inh)
O=c1c2ccccc2sc2nc(CCl)nn12	none (no result: SKKanGAS inh, tim23-1 inh, TIM10 inh, tim10-1 inh)
O=C(Nc1nnc(-c2ccncc2)o1)c1cccc(N2C(=O)CCC2=O)c1	none
Cc1nn(-c2nnc(NC3CCCCC3)nn2)c(C)c1Br	tim10-1 inh 45.2 | tim10-1 confirm 34.5
COc1ccc(NC(=O)Nc2cc3oc4ccccc4c3cc2OC)cc1	none
CC12CCC(C(=O)Nc3nccs3)(OC1=O)C2(C)C (stereo not drawn)	none (no result: PfHsp90 yeast 2)
Cc1cccc(-n2c(C)cc(C(=S)N3CCOCC3)c2C)c1C	tim10-1 inh 44 | tim10-1 confirm inactive
CC(=O)N(C(C)=O)C1=C(C#N)C2(CCCCC2)Cc2ccccc21	tim10-1 inh 46.5 | tim10-1 confirm 34.5
Cc1ccccc1CN1C(=O)/C(=C\c2ccc(C(=O)NCCN3CCOCC3)cc2)Sc2ccccc21	tim10-1 inh 44.7 | tim10-1 confirm inactive
FC(F)(F)c1nc(N2CCCC2)ncc1-c1nnnn1-c1ccc(Cl)cc1	tim10-1 inh 40.4 | tim10-1 confirm inactive
Cn1c(=O)c2c(nc(SCCN3CCOCC3)n2Cc2cccc3ccccc23)n(C)c1=O	tim10-1 inh 44 (no result: PfHsp90 yeast 2) | tim10-1 confirm inactive
CC(C)c1ccc(/C=C/C(=O)N2CCCCCC2)cc1	tim10-1 inh 42.7 | tim10-1 confirm inactive
CC(C)(C)C(=O)[C@@H]1[C@@H]2C(=O)N(C3CCCCC3)C(=O)[C@@H]2[C@H]2c3ccccc3C=CN12	tim10-1 inh 40.5 (no result: SKKanGAS inh) | tim10-1 confirm inactive
Cn1cnnc1Sc1ccc(/C=C/C(=O)c2ccc(O)cc2)cc1[N+](=O)[O-]	none
CC(=O)N1CCOc2ccc(S(=O)(=O)N3CCC(C(=O)NCc4ccc(C)cc4)CC3)cc21	none
Nc1nonc1-n1nnc(C(=O)N/N=C/c2ccc(OCc3cccc(Cl)c3)cc2)c1CN1CCCCC1	none
CCC(C)c1ccc(S(=O)(=O)N2CCN(CC(O)COCC3CCCO3)CC2)cc1 (stereo not drawn)	none (no result: SKKanGAS inh)
Cc1ccc(S(=O)(=O)c2nc(Nc3ccccc3)sc2Cl)cc1	none (no result: tim23-1 inh, TIM10 inh, tim10-1 inh, PfHsp90 yeast 2)
O=C(C1CCC1)N1CCCc2cc(S(=O)(=O)N3CCN(c4ccccc4)CC3)ccc21	tim10-1 inh 45.9 | tim10-1 confirm 34.5
CC[C@@H]1CC=C[C@H]2[C@H]1C(=O)N(Cc1ccccc1)[C@H]2c1ccc(OC)c(Cl)c1	SKKanGAS inh 59, tim10-1 inh 43 | tim10-1 confirm inactive
COc1ccccc1NC(=O)C(C)N(C)Cc1ccc(Cl)s1 (stereo not drawn)	none
C=Cc1ncc(OC)c2c1[nH]c1ccccc12	tim10-1 inh 44 | tim10-1 confirm 37
COc1ccc2cc(C3CC(c4ccco4)=NN3S(=O)(=O)c3ccccc3)c(Cl)nc2c1 (stereo not drawn)	tim10-1 inh 46.7 | tim10-1 confirm inactive
Cc1ccc(Cl)cc1N1CCN(Cc2nc3c(c(=O)[nH]c(=O)n3C)n2CCc2ccccc2)CC1	none
CC(C)c1ccc(/C=C/C(=O)CCC(=O)O)cc1	tim10-1 inh 40.5 | tim10-1 confirm inactive
C/C(=N\NC(=O)c1ccc(Br)cc1)C1C(=O)c2ccccc2C1=O	none
Cc1ccc(/C=N\NC(=O)c2ccc3c(c2)OCO3)o1	none
CCNc1nnc(CSc2nc3ccccc3s2)s1	tim10-1 inh 44 | tim10-1 confirm 39
O/N=C(/c1ccc(Cl)cc1)C1CC1c1ccccc1 (stereo not drawn)	tim10-1 inh 51 | tim10-1 confirm inactive
CCOC(=O)CSc1cc(C)c(C#N)c2nc3ccccc3n12	tim10-1 inh 41 | tim10-1 confirm inactive
O=C(Nc1cccc2ccccc12)c1ccc([N+](=O)[O-])s1	none
CCC(CC)C(=O)N1N=C(c2ccc(NS(C)(=O)=O)cc2)CC1c1ccc(C)cc1 (stereo not drawn)	none
O=[N+]([O-])c1ccc(Cn2cc(-c3cccc(C(F)(F)F)c3)nn2)cc1	tim10-1 inh 46.6 | tim10-1 confirm 32.4
CCOc1ccccc1N1CCN(C(=O)Nc2cccc(Cl)c2)CC1	tim10-1 inh 44 (no result: PfHsp90 yeast 2) | tim10-1 confirm inactive
COc1ccc(-c2cc(C(=O)OCc3ccccn3)c3ccccc3n2)cc1	tim10-1 inh 42 | tim10-1 confirm inactive
CC(=O)c1ccc(Sc2nnnn2-c2ccccc2)c([N+](=O)[O-])c1	tim10-1 inh 45.6 | tim10-1 confirm inactive
COc1ccc(/C=C/C(=O)OCC(=O)NC2CCCC2)c(OC)c1	none (no result: SKKanGAS inh)
CCc1n[nH]c(=S)n1/N=C/c1c(C)nn(-c2ccccc2)c1Cl	none
O=C(NC1CCN(S(=O)(=O)c2ccccc2F)CC1)c1cccnc1	none
S=C(NCC1CCCCC1)Nc1cccnc1	tim10-1 inh 53 | tim10-1 confirm 43
CC1CCCC2(C1)NC(=S)c1c(sc3c1CCCC3)N2 (stereo not drawn)	tim10-1 inh 42 | tim10-1 confirm inactive
CC(C)n1c(O)c(N=NC(=O)C2COc3ccccc3O2)c2ccccc21 (stereo not drawn)	tim10-1 inh 48 | tim10-1 confirm inactive
Fc1ccc(-n2nnnc2-c2cnc(-c3cccs3)nc2C(F)(F)F)cc1	tim10-1 inh 40.5 (no result: PfHsp90 yeast 2) | tim10-1 confirm inactive
Cc1ccc(NC(=O)COc2ccccc2C(N)=O)cc1S(=O)(=O)N1CCCCCC1	none (no result: SKKanGAS inh)
